Our source for the binding signal values is PMC7862700, “An all-to-all approach to the identification of sequence-specific readers for epigenetic DNA modifications on cytosine”.

Test in all cases: DAPPL (digital affinity profiling via proximity ligation, sequencing); 10 mM Tris-HCl pH 7.5, 50 mM NaCl, 1 mM DTT, 4% glycerol, room temperature, 30 min; GST-TFs on glutathione beads, 16-mer random dsDNA library, 0.1% formaldehyde crosslink after washing; high values mean tight binding
One assay addresses T1, FLI1 (Homo sapiens, UniProt Q01543 1-452).
T1 sequence: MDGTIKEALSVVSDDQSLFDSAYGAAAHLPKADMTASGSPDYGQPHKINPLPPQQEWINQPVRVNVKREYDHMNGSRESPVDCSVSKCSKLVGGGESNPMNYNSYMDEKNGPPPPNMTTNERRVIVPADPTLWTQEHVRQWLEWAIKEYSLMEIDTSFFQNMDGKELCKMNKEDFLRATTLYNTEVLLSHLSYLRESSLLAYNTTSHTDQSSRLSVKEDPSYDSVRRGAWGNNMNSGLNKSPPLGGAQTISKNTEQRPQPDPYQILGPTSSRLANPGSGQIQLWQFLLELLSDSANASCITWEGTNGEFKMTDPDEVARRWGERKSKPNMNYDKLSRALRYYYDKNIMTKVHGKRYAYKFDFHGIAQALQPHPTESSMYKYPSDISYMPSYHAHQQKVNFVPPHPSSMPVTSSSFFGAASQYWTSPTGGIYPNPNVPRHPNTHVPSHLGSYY
The conditions noted are these: protein: recombinant; tags: N-terminal GST; dsDNA, one strand shown. An outline of the steps:
(§1)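 Yeast served to express human transcription factors as GST fusions, which were then captured on glutathione beads and labelled with DNA barcodes. Pooled with a tag-only sample, they were incubated with 200 nmole of a 16-mer random double-stranded DNA library for 30 min at room temperature in Tris/NaCl/DTT/glycerol buffer, washed, crosslinked with 0.1% formaldehyde, ligated by proximity, amplified by PCR and sequenced. Dividing each hexamer's read frequency for a factor by its frequency for the tag-only sample gives the binding signal.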

Another assay concerns the target T2, ELK1 (Homo sapiens, UniProt P19419 1-428).
T2 sequence: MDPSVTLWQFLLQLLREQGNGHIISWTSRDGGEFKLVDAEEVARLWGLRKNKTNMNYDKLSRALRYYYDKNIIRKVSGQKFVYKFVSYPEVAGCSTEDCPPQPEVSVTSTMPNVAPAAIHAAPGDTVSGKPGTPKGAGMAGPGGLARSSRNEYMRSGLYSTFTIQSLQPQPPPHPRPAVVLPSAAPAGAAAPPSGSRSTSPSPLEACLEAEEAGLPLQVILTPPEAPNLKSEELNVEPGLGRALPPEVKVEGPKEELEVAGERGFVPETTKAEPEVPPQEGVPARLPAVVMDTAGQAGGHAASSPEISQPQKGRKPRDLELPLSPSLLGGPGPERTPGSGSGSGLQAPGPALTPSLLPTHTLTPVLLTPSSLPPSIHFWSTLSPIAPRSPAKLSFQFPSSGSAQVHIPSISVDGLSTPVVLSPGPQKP
Conditions: protein: recombinant; tags: N-terminal GST; dsDNA, one strand shown. An outline of the steps: as §1

Another assay concerns the target T3, GABPA (Homo sapiens, UniProt Q06546 1-454).
T3 sequence: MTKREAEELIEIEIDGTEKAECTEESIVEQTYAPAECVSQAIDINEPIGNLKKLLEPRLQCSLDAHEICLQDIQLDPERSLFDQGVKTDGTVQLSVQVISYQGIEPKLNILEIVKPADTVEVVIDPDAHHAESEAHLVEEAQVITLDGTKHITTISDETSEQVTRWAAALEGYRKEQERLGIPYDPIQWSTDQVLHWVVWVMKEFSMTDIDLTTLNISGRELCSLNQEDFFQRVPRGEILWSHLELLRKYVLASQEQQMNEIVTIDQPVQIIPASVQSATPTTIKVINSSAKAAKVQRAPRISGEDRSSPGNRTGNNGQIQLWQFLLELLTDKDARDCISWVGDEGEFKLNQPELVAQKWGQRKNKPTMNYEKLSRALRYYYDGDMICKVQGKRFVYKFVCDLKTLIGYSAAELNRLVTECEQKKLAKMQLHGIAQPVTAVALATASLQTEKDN
Conditions: protein: recombinant; tags: N-terminal GST; dsDNA, one strand shown. In short, it runs like this:
as §1

The next assay has as its target T4, ERG (Homo sapiens, UniProt P11308 1-479).
T4 sequence: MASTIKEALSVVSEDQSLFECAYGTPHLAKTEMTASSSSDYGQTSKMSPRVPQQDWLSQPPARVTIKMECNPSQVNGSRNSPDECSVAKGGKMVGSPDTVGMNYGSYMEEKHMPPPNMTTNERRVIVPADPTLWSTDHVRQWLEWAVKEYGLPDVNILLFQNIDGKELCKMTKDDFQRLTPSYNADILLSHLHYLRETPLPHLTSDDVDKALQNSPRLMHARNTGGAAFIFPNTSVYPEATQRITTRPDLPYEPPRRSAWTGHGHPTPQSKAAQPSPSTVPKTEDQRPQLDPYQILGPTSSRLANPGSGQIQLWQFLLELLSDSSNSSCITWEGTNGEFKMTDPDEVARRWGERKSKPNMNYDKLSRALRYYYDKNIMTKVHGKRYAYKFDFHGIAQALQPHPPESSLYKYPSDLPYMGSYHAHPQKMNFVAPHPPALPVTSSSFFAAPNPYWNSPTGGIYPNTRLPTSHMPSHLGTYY
Conditions: protein: recombinant; tags: N-terminal GST; dsDNA, one strand shown. An outline of the steps: as §1

In a further assay the target is ELF1 (Homo sapiens, UniProt P32519 1-619). Conditions: protein: recombinant; tags: N-terminal GST; dsDNA, one strand shown. In short, it runs like this: as §1
Sequence of ELF1 (P32519 whole entry): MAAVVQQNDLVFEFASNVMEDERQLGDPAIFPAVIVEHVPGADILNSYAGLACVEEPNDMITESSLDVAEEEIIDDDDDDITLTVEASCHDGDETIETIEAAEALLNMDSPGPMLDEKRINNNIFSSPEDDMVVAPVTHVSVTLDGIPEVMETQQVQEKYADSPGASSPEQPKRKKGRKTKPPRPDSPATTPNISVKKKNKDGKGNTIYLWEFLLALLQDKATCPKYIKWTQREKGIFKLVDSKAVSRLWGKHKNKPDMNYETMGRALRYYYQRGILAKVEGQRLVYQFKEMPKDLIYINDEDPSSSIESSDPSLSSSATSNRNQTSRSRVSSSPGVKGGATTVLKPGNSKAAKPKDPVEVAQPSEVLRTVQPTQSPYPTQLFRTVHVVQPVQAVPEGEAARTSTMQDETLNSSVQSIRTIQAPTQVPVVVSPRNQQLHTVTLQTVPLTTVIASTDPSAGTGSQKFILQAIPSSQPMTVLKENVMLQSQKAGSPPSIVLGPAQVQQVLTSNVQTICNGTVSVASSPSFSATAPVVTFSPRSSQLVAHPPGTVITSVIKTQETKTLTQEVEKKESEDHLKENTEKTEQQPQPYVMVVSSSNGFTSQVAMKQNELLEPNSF
Another assay deals with T5, EHF (Homo sapiens, UniProt Q9NZC4 1-300).
T5 sequence: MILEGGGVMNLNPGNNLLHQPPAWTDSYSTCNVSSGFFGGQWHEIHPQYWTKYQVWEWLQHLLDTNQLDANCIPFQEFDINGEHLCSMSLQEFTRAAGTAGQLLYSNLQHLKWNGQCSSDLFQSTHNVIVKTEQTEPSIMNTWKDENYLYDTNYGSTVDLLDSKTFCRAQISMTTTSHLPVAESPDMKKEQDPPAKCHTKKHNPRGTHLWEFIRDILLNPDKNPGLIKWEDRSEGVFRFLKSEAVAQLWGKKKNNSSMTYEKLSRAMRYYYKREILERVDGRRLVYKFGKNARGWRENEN
Conditions: protein: recombinant; tags: N-terminal GST; dsDNA, one strand shown. In short, it runs like this: as §1

A further assay has as its target SPI1 (Homo sapiens, UniProt P17947 1-270). The conditions noted are these: protein: recombinant; tags: N-terminal GST; dsDNA, one strand shown. An outline of the steps:
as §1

In the next assay the target is SPIB (Homo sapiens, UniProt Q01892 1-262). The conditions noted are these: protein: recombinant; tags: N-terminal GST; dsDNA, one strand shown. An outline of the steps: as §1
Sequence of SPIB (Q01892 whole entry): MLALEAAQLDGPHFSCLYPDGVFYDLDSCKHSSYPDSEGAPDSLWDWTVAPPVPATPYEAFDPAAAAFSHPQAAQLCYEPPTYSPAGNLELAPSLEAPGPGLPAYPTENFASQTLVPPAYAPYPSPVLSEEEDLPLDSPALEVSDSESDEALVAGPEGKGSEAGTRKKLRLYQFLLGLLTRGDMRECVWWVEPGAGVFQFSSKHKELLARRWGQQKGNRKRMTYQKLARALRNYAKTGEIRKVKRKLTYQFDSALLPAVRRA
The target of a further assay is T6, ELK3 (Homo sapiens, UniProt P41970 1-407).
T6 sequence: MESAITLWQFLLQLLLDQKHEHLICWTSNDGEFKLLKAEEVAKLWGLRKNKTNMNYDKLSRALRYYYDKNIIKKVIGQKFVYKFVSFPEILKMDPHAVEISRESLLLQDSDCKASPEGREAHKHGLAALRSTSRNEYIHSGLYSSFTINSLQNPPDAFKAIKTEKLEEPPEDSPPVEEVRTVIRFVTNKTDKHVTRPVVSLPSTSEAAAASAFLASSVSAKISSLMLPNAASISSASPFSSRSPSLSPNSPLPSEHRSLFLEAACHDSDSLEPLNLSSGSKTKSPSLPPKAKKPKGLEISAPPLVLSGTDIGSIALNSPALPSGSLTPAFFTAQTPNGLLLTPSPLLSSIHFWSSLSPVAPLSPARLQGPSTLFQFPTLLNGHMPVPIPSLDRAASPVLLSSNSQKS
The conditions noted are these: protein: recombinant; tags: N-terminal GST; dsDNA, one strand shown. In short, it runs like this: as §1

The next assay deals with T7, FEV (Homo sapiens, UniProt Q99581 1-238).
T7 sequence: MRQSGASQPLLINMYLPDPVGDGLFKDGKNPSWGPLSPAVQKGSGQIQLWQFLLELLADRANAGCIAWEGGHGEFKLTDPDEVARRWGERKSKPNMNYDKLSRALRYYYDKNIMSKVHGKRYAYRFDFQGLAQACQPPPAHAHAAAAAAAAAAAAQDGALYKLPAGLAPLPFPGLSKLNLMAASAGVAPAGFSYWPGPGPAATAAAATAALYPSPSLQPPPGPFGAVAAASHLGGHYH
The conditions noted are these: protein: recombinant; tags: N-terminal GST; dsDNA, one strand shown. In short, it runs like this: as §1

The next assay has as its target ETV5 (Homo sapiens, UniProt P41161 1-510). Conditions: protein: recombinant; tags: N-terminal GST; dsDNA, one strand shown. An outline of the steps: as §1
In a further assay the target is HSF1 (Homo sapiens, UniProt Q00613 1-529). The conditions noted are these: protein: recombinant; tags: N-terminal GST; chain copies: 3; dsDNA, one strand shown. An outline of the steps:
as §1

Another assay concerns the target T8, SPIC (Homo sapiens, UniProt Q8N5J4 1-248).
T8 sequence: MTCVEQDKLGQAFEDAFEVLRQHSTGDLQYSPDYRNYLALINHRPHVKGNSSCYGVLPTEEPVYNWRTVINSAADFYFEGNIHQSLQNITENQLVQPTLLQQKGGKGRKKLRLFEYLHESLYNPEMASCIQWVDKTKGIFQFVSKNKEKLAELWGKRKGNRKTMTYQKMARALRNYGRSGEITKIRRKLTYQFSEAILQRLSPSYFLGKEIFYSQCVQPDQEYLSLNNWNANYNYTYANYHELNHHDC
Conditions: protein: recombinant; tags: N-terminal GST; dsDNA, one strand shown. In short, it runs like this:
as §1

Another assay addresses ELF4 (Homo sapiens, UniProt Q99607 1-663). Conditions: protein: recombinant; tags: N-terminal GST; dsDNA, one strand shown. In short, it runs like this: as §1
In a further assay the target is T9, ELK4 (Homo sapiens, UniProt P28324-2 1-405).
T9 sequence: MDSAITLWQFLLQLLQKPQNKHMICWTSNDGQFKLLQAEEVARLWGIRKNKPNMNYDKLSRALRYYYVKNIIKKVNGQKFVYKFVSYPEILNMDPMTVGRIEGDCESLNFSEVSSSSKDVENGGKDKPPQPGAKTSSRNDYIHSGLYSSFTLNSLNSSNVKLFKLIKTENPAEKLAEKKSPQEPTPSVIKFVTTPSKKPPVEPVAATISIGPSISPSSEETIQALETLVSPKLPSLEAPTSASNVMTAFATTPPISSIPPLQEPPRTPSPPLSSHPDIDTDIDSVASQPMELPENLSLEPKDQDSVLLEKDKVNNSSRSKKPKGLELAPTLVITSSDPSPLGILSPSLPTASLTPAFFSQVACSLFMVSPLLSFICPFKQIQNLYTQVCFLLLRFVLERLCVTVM
Conditions: protein: recombinant; tags: N-terminal GST; dsDNA, one strand shown. In short, it runs like this:
as §1

In another assay the target is T10, ETV2 (Homo sapiens, UniProt O00321 1-342).
T10 sequence: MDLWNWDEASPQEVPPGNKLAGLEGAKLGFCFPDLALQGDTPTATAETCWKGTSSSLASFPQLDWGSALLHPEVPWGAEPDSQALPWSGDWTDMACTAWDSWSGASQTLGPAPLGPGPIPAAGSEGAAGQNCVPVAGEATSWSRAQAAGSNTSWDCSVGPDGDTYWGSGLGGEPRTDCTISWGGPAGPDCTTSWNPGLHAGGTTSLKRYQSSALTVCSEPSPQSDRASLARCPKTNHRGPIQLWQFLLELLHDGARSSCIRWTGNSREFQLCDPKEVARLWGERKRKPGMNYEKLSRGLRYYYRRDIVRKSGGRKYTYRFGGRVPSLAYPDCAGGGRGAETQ
Conditions: protein: recombinant; tags: N-terminal GST; dsDNA, one strand shown. An outline of the steps:
as §1

Another assay concerns the target T11, ELF3 (Homo sapiens, UniProt P78545 1-371).
T11 sequence: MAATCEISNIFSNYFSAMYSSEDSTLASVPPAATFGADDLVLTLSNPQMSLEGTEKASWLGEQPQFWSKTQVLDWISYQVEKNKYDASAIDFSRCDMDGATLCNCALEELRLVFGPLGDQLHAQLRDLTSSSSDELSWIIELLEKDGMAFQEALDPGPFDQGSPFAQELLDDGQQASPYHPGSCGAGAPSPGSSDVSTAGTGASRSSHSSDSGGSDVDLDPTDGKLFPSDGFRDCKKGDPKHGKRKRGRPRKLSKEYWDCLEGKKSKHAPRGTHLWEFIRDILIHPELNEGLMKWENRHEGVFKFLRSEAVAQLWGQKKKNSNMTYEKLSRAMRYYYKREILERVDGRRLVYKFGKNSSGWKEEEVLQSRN
The conditions noted are these: protein: recombinant; tags: N-terminal GST; dsDNA, one strand shown. In short, it runs like this:
as §1

A further assay has as its target CRX (Homo sapiens, UniProt O43186 1-299). Conditions: protein: recombinant; tags: N-terminal GST; dsDNA, one strand shown. In short, it runs like this:
as §1

For another assay, the target named is ETV1 (Homo sapiens, UniProt P50549 1-477). Conditions: protein: recombinant; tags: N-terminal GST; dsDNA, one strand shown. An outline of the steps:
as §1

Sequence of CRX (O43186 whole entry): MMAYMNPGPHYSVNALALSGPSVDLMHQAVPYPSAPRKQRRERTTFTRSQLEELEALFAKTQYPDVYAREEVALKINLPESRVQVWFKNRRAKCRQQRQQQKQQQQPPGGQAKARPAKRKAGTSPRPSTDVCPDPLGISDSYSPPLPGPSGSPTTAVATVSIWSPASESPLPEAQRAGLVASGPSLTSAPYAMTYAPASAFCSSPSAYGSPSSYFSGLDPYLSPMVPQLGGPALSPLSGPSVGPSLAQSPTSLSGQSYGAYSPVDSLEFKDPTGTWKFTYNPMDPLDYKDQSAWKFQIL
Sequence of HSF1 (Q00613 whole entry): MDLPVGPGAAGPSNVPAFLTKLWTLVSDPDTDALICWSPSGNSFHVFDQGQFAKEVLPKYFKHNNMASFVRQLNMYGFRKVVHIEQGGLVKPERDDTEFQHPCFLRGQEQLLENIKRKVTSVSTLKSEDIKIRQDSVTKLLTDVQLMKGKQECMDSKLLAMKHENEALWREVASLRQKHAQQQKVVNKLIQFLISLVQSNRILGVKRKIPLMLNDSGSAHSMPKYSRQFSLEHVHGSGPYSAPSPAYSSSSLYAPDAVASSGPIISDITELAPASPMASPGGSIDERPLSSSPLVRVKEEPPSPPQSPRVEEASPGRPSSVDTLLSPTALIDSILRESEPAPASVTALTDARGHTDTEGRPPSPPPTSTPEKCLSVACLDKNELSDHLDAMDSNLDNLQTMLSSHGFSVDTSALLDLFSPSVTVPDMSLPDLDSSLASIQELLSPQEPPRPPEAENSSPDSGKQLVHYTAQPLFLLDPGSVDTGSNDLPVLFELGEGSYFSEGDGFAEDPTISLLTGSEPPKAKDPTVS
Sequence of ETV1 (P50549 whole entry): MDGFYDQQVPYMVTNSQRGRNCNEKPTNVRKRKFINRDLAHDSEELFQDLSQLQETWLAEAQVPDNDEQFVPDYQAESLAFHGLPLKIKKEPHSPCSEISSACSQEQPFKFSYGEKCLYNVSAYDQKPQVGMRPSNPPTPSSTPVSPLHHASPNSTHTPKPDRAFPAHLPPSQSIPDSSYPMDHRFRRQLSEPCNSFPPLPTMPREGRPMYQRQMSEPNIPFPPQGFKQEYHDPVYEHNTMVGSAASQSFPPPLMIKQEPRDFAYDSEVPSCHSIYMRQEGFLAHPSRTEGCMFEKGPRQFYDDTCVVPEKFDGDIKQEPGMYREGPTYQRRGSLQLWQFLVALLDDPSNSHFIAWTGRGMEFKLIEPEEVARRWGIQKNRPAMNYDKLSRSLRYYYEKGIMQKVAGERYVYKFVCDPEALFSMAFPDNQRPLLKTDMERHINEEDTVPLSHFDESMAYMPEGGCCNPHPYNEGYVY
Sequence of ETV5 (P41161 whole entry): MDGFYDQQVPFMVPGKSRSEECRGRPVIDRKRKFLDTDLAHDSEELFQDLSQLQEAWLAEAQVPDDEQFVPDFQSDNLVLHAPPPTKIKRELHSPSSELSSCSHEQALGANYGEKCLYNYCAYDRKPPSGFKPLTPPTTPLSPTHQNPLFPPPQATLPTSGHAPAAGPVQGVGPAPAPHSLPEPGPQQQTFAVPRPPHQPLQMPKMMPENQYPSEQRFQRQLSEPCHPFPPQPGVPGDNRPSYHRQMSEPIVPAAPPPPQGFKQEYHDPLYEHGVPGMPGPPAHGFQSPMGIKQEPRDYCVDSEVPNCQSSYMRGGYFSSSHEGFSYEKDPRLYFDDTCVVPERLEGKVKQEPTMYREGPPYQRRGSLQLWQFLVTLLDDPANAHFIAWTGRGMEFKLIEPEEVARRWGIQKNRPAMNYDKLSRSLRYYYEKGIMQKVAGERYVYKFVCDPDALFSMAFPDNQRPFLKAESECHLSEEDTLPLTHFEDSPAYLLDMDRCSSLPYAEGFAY
Sequence of ELF4 (Q99607 whole entry): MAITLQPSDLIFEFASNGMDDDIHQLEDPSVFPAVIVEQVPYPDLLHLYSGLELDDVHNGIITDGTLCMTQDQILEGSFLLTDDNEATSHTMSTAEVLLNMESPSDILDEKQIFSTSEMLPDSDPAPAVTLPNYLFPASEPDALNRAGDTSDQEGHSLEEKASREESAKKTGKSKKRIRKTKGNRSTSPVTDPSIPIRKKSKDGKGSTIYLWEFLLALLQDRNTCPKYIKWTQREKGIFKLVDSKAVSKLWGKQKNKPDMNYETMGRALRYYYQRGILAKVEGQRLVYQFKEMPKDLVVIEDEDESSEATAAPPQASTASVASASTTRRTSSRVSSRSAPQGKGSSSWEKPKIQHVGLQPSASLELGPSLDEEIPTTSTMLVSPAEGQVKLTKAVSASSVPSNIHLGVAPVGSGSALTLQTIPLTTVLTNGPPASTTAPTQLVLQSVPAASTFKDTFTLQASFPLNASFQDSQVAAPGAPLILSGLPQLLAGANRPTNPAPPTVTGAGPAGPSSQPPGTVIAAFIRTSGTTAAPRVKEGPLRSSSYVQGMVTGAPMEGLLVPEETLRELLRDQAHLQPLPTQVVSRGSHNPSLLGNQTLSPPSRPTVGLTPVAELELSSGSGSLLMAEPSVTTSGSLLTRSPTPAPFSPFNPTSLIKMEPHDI

For TCCGGA, the binding signal in the assay with FLI1 was 2.58 fold enrichment (6-mer frequency, TF over GST control); with ELK1, 2.53 fold enrichment (6-mer frequency, TF over GST control); with GABPA, 2.37 fold enrichment (6-mer frequency, TF over GST control); with ERG, 3.19 fold enrichment (6-mer frequency, TF over GST control); with ELF1 it was 2.3 fold enrichment (6-mer frequency, TF over GST control); in the assay with EHF it was 2.86 fold enrichment (6-mer frequency, TF over GST control). Moreover, the binding signal was 2.39 fold enrichment (6-mer frequency, TF over GST control) with SPI1; 2.69 fold enrichment (6-mer frequency, TF over GST control) with SPIB; 2.67 fold enrichment (6-mer frequency, TF over GST control) with ELK3; 3.95 fold enrichment (6-mer frequency, TF over GST control) with FEV; 2.83 fold enrichment (6-mer frequency, TF over GST control) in the assay with ETV5; 1.58 fold enrichment (6-mer frequency, TF over GST control) with HSF1. The binding signal was 2.3 fold enrichment (6-mer frequency, TF over GST control) in the assay with SPIC; 2.27 fold enrichment (6-mer frequency, TF over GST control) with ELF4; 1.94 fold enrichment (6-mer frequency, TF over GST control) in the assay with ELK4; 2.27 fold enrichment (6-mer frequency, TF over GST control) with ETV2; 2.23 fold enrichment (6-mer frequency, TF over GST control) in the assay with ELF3; 1.14 fold enrichment (6-mer frequency, TF over GST control) with CRX. In addition, the binding signal in the assay with ETV1 was 2.75 fold enrichment (6-mer frequency, TF over GST control).
